Test results reported in PubChem BioAssay (NCATS).
Results filed as inconclusive are left out. Calls of active or inactive are those of the source. The call rests on the fitted dose curve; in most records, active means well fitted inhibition curve with a large enough effect; inconclusive means small, poorly fitted or top-dose-only effect; inactive means flat fitted curve, though single readings scatter.

Test system: HB3
Assay: qHTS profiling for inhibitors of Plasmodium falciparum proliferation (AID 504749); further: nearly all actives have a fitted effect of over 60% in size;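 on activity, negative = inhibition: 0% = DMSO vehicle and full inhibition = artemisinin control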
Settings: P. falciparum in erythrocytes, SYBR Green DNA, 72 h; series mostly up to 28.7 µM; activity, negative = inhibition: at the top concentration
Procedure, shortened: (§1)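 In a 72 h erythrocytic culture (37 C, humidified, 5% CO2) at 2.5% hematocrit and 0.3% starting parasitemia, compounds were tested; SYBR Green I in detergent lysis buffer stained parasite DNA overnight.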
Potency means the concentration at half of the fitted maximal effect.

Row | Structure (SMILES) | activity, negative = inhibition | Potency
1 | COC(=O)CC[C@H](N)C(=O)O | 7.83% (inactive) | –
2 | CN1C(=O)C[C@@H](C(=O)N[C@@H](Cc2cnc[nH]2)C(=O)N2CCC[C@H]2C(N)=O)NC1=O | 5.24% (inactive) | –
3 | Cc1ncc(C[n+]2csc(CCOP(=O)(O)O)c2C)c(N)n1 | -2.69% (inactive) | –
4 | O=C(O)COc1ccccc1/C=N/NC(=O)c1ccncc1 | 4.99% (inactive) | –
5 | O=C(/C=C/c1cccc(F)c1)NC1CC1 | -2.71% (inactive) | –
6 | CC(C)(Oc1ccc(C2CCCc3ccccc32)cc1)C(=O)O (centres undefined) | 1.53% (inactive) | –
7 | O=C(O)[C@H]1C(=CCO)O[C@H]2CC(=O)N12 | -0.665% (inactive) | –
8 | CN=C1C=CC(=C(c2ccc(N(C)C)cc2)c2ccc(N(C)C)cc2)C=C1 | – | 1000 nM (active)
9 | CO | -4.83% (inactive) | –

Test system: ICS
Assay: as above
Settings: P. falciparum in erythrocytes, SYBR Green DNA, 72 h; series mostly up to 28.7 µM; activity, negative = inhibition: at the top concentration
Procedure, shortened: as §1

Row | Structure (SMILES) | activity, negative = inhibition | Potency
10 | CCCCC(CC)COS(=O)(=O)O (centres undefined) | -3.89% (inactive) | –
11 | CC1(O)CCC(C(C)(C)O)CC1 (centres undefined) | 3.76% (inactive) | –
12 | CCCCCCOC(=O)c1cccnc1 | -25.3% (inactive) | –
13 | FC(F)(F)COCC(F)(F)F | 1.98% (inactive) | –
14 | CCCCCCCCCCCC(=O)N(CCO)CCO | 6.1% (inactive) | –
15 | O=P(O)(O)OC[C@H]1O[C@](O)(COP(=O)(O)O)[C@@H](O)[C@@H]1O | -2.63% (inactive) | –
16 | COc1cc(S(C)=O)ccc1-c1nc2ncccc2[nH]1 (centres undefined) | -25.5% (inactive) | –
17 | O=c1[nH]c(=O)n([C@H]2C[C@H](O)[C@@H](CO)O2)cc1/C=C/Br | 1.6% (inactive) | –
18 | CC(=O)[C@H]1CC[C@H]2[C@@H]3C=CC4=CC(=O)CC[C@@]4(C)[C@H]3CC[C@]12C | -1.28% [at 12.8 µM] (inactive) | –
19 | NC(N)=O | 14.3% (inactive) | –
20 | CCC(C(=O)NC(N)=O)c1ccccc1 (centres undefined) | 4.21% (inactive) | –
21 | CC(CCc1ccc(O)cc1)NCC(O)c1ccc(O)cc1 (centres undefined) | -14.3% (inactive) | –
22 | Nc1nccs1 | -1.67% (inactive) | –
23 | NC(=S)NS(=O)(=O)c1ccc(N)cc1 | 2.03% (inactive) | –
24 | O=C(OCc1ccccc1)c1ccc(O)cc1 | -18.7% (inactive) | –
25 | CC1C(=O)CC2C3(C)CCC2(C(C)C(=O)O)C(=O)C13 (centres undefined) | -5.36% (inactive) | –
26 | O=C(NNCS(=O)(=O)O)c1ccncc1 | -7.36% (inactive) | –
27 | CC(=O)Nc1ccc(OC(C)=O)cc1 | 5.54% (inactive) | –
28 | CC/C(=C(/CC)c1ccc(OP(=O)(O)O)cc1)c1ccc(OP(=O)(O)O)cc1 | -1.42% (inactive) | –
29 | OC[C@H]1O[C@@](CO)(O[C@H]2O[C@H](CO)[C@@H](O)[C@H](O)[C@H]2O)[C@@H](O)[C@@H]1O | 0.748% (inactive) | –

Row | Structure (SMILES) | activity, negative = inhibition | Potency
30 | [O-][N+](=Nc1ccccc1)c1ccccc1 | -2.76% (inactive) | –
31 | NC(=O)[C@H]1O[C@@H](O)[C@H](O)[C@@H](O)[C@@H]1O | -2.38% (inactive) | –
32 | CC(C)CCC[C@@H](C)[C@H]1CC[C@H]2[C@@H]3CC[C@@H]4C[C@H](O)CC[C@]4(C)[C@H]3CC[C@]12C | -13.5% (inactive) | –
33 | ClC(Cl)Cl | 19.7% (inactive) | –
34 | FC(F)(F)C(F)(F)C(F)(F)C(F)(F)C(F)(F)F | -2.41% (inactive) | –
35 | CC(CC=O)CCCC(C)(C)O (centres undefined) | -0.268% (inactive) | –
36 | CC(C)[C@H](N)C(=O)OCC(CO)OCn1cnc2c(=O)[nH]c(N)nc21 (some centres undefined) | 5.73% (inactive) | –
37 | CC(C)CCC[C@@H](C)[C@H]1CC[C@H]2[C@@H]3CC=C4C[C@@H](O)CC[C@]4(C)[C@H]3CC[C@]12C | 3.07% (inactive) | –
38 | CC(C)c1ncc([N+](=O)[O-])n1C | 6.13% (inactive) | –
39 | CCCc1ccc(C(=O)O)cc1 | 8.16% (inactive) | –
40 | C=CC(=O)O | 1% (inactive) | –
41 | COC(=O)CC[C@H](N)C(=O)O | -2.99% (inactive) | –
42 | CN1C(=O)C[C@@H](C(=O)N[C@@H](Cc2cnc[nH]2)C(=O)N2CCC[C@H]2C(N)=O)NC1=O | 9.8% (inactive) | –
43 | Cc1ncc(C[n+]2csc(CCOP(=O)(O)O)c2C)c(N)n1 | -8.7% (inactive) | –
44 | O=C(O)COc1ccccc1/C=N/NC(=O)c1ccncc1 | 7.44% (inactive) | –
45 | O=C(/C=C/c1cccc(F)c1)NC1CC1 | 8.92% (inactive) | –
46 | CC(C)(Oc1ccc(C2CCCc3ccccc32)cc1)C(=O)O (centres undefined) | -8% (inactive) | –
47 | O=C(O)[C@H]1C(=CCO)O[C@H]2CC(=O)N12 | 5.48% (inactive) | –
48 | CN=C1C=CC(=C(c2ccc(N(C)C)cc2)c2ccc(N(C)C)cc2)C=C1 | – | 398 nM (active)
49 | CO | 28.1% (inactive) | –
